Results filed as inconclusive are left out. Calls of active or inactive are those of the source. How the source made its calls: active means hit-call score of the fitted dose curve at least 0.9, where 1 is the maximum; inconclusive means response in the unintended direction; inactive means score below 0.9.
Experiments:
[1] = CCTE_Shafer_MEA_acute_LDH: CCTE's Lactate Dehydrogenase Assay for Cytotoxicity in the Neural Acute Assay, Shafer Lab (AID 2284086);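 further: active means LDH release rises above DMSO vehicle level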
How it was run: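 Rat cortical neurons cultured on microelectrode arrays; baseline 40-min recording, compound added, second 40-min recording; medium then sampled for released LDH (colorimetric kit, 490 nm). DMSO = negative control.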

[2] = CCTE_Shafer_MEA_acute_AB: CCTE's Alamar Blue Assay for Cytotoxicity in the Neural Acute Assay, Shafer Lab (AID 2284069);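 further: active compounds lower the viability signal compared with DMSO wells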
How it was run: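 Cytotoxicity endpoint for acute MEA exposures of primary rat cortical neurons on day 13 or 15. Resazurin reduction is read fluorescently at 544/590 nm, with DMSO as the negative-control baseline.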

In the case of `Cn1cnc([N+](=O)[O-])c1Sc1ncnc2nc[nH]c12`, the outcome [1] is reported as “inactive”.

For `COc1cccc(-c2ccc(/C=C\CN3CCCCCC3)cc2Cl)c1`, the outcome [1] was “inactive”.

With `CCCCC(CC)COC(=O)CCCCCCCCC(=O)OCC(CC)CCCC` (centres undefined) the outcome [2] was “inactive” and the outcome [1] was “inactive”.

Reference: PubChem BioAssay (EPA / NIEHS)
